According to PubChem BioAssay AID624291 (National Center for Advancing Translational Sciences (NCATS), 2012):
Out of some 350,000 compounds screened, about 220 (0.063%) were called active. Roughly 4% stayed inconclusive and do not appear here. This excerpt belongs to a sample that is enriched for actives. Values without a mark were called inactive. Calls come from the whole dose curve; as a rule, active = well fitted activation curve with a large enough effect; inconclusive = small, poorly fitted or top-dose-only effect; inactive = no such curve, though single readings can be large or run the other way.

assay: qHTS for Activators of Integrin-Mediated Alleviation for Muscular Dystrophy; settings: alpha7betagal myoblasts, beta-gal FDG fluorescence, 48 h; series mostly up to 38.3 µM; activation: at the top concentration; note: nearly all actives have a fitted effect of over 60% in size;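 for activation: 100% = response of the positive control SU9516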
Text: Integrins are a diverse family of transmembrane cell surface receptors that mediate interactions between cells and the extracellular matrix. These heterodimeric proteins are composed of alpha and beta subunits and the a7b1 interacts with laminin in the extracellular matrix and actin of the cell cytoskeleton. Both chains contribute to ligand binding, but the alpha chain mediates the specificity of the interaction. The alpha7beta1 integrin is a major laminin receptor in skeletal, cardiac and vascular smooth muscle. Mutations in the alpha7 integrin gene are responsible for muscular dystrophy in both humans and mice. The alpha7beta1 integrin is also a major modifier of muscle disease progression in various muscle diseases including Duchenne muscular dystrophy, Fukuyama muscular dystrophy and merosin deficient congenital muscular dystrophy type 1A. […] Transcriptional regulation of the alpha7 integrin gene is poorly understood and probably involves multiple transcription factors. The goal of identifying small molecules that enhance alpha7 integrin expression is two-fold: firstly, such molecules would help us gain insight into the complex transcriptional control of alpha7 integrin. It is known that alpha7 integrin expression is tightly controlled during various stages of development, disease and in response to external stimuli. The second goal of the project is to translate the above finding into a therapeutic strategy for muscular dystrophy. […] Thus this project aims to discover small molecule probes that would not only help in gaining a better understanding of the complex regulatory mechanism of alpha7 integrin expression, but also lead to development of pharmacological agents to fight muscular dystrophy. NIH Chemical Genomics Center [NCGC] NIH Molecular Libraries Probe Centers Network [MLPCN] MLPCN Grant: NS058429 Assay Submitter (PI): Dean Burkin, University of Nevada School of Medicine
A total of 250 alpha7betagal+/- myoblasts at passage 13 were dispensed using a mulitdrop from Thermo into black low base tissue culture treated microclear aurora plates in 6 ul media containing DMEM without phenol, 5% FBS, 1x GluMax and 1x Penicillin/Streptomycin. The plates were incubated 16-24 hr at 37C, 5% CO2, 95% humidity covered with low evaporation stainless steel lids from Kalypsys. Compounds were then dispensed using a Kalypsys pintool to deliver 23 nl/well compounds in DMSO (diluted into 6 uL resulting in a 1:260 dilution of compound). The control compound used was the cdk2 inhibitor SU9516 from Tocirs (found in the initial LOPAC screen). The plates were incubated for 48 hours at 37C, 5% CO2, 95% humidity using the same stainless steel lids. After incubation with compound, 5 ul of the media was aspirated using the Kalypsys washer/dispenser and 3 ul of the Mammalian Protein Extraction Reagent (MPER) lysis buffer (Thermo Fisher) was added. The plates were spun at 2000 rpms to remove bubbles and an initial capture was acquired on the Viewlux (Perkin Elmer) with exciation at 480 nm and emission at 540 nm for 25 seconds to omit any auto fluorescent compounds. The plates were then incubated for 10 minutes at room temperature. […] The plates were again read on the Viewlux with exciation at 480 nm and emission at 540 nm for 25 seconds.
Potency is the fitted concentration of half-maximal effect.

Structure (SMILES) | Potency | activation
Cc1ccc(Oc2cnn(-c3ccccc3)c(=O)c2Br)cc1 |  | -47.1%
CCOC(=O)c1cccc(C2=C(CNC(=O)c3ccncc3)[C@H]3CC[C@@H](C2)N3Cc2ccccc2)c1 |  | -46%
CC(=O)c1ccc(S(=O)(=O)N2CCN(c3nc4c(C)c(C)ccc4cc3C#N)CC2)cc1 |  | -42%
O=c1[nH]c(=S)[nH]c(O)c1/C=C1\C=Nc2ccccc21 |  | -56.5%
O=Cc1cn(Cc2ccc(F)cc2Cl)c2ccccc12 | 15.8 µM (active) | 
